# Test results as given in publication PMC5540273 (PLoS ONE, 2017).
# Tested on: LATS1
# Conditions: concentration: 1 μM,replicates: in singlicate; n = 1
# 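Note: KINOMEscan kinase panel screen.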
row,Compound,%Inh
1,Cn1ccc2ncnc(Oc3ccc(NC(=O)Nc4cc(C(C)(C)C)on4)c(Cl)c3)c21,20%
2,COC(=O)c1cccc(NC(=O)NC2CCN(c3ccnc(Nc4cc(OC)c(OC)c(OC)c4)n3)C2)c1 (stereo not shown) [GSK1379767],0%
3,O=C(Nc1ccccc1)c1cccc(Oc2ccc3nccn3n2)c1,0%

# Tested on: LATS2
# Conditions: concentration: 1 μM,replicates: in singlicate; n = 1
row,Compound,%Inh
1,Cn1ccc2ncnc(Oc3ccc(NC(=O)Nc4cnn(C(C)(C)C)c4)c(Cl)c3)c21,2%
2,COc1cc2ncn(-c3cc(OCC4CCCCC4)c(C(N)=O)s3)c2cc1OC [GSK204559],7%
3,COc1cccc(CNC(=O)NC2CCN(c3ccnc(Nc4cc(OC)c(OC)c(OC)c4)n3)C2)c1 (stereo not shown) [GSK1379765],5%
4,Cn1ccc2ncnc(Oc3ccc(NC(=O)Nc4cccc(C(F)(F)F)c4)c(F)c3)c21,0%
5,CNC(=O)c1ccccc1Nc1nc(Nc2cccc(CS(C)(=O)=O)c2)ncc1C.O=CO [GSK1520489],69%
6,C[C@@H](Oc1cc(-n2cnc3cc(-c4cnn(C)c4)ccc32)sc1C(N)=O)c1ccccc1Cl [GSK580432],2%
7,COc1cc(Nc2nccc(N3CCC(NC(=O)c4cccc(C#N)c4)C3)n2)cc(OC)c1OC (stereo not shown) [GSK1379751],0%
8,Cc1ccn2nc(-c3ccc(F)cc3)c(-c3ccncc3)c2c1.Cl [GW457859],0%
9,CN1CCN(CCNc2nc3cc(Oc4ccc(NC(=O)Nc5cc(C(F)(F)F)ccc5F)cc4)ccc3[nH]2)CC1.Cl.Cl [GW768504],0%
10,NC(=O)c1ccc(-c2cc3ncnc(SCC(=O)O)c3s2)cc1,0%
11,CC(=O)c1c(-c2ccncc2)[nH]c(-c2ccncc2)c1C [GW493036],4%
12,O=C(Nc1cccc(C(F)(F)F)c1)c1cccc(Oc2ccc3nccn3n2)c1,0%
13,CC(=O)Nc1nc2cnc(Nc3cc(NC(=O)c4cccc(CC(C)(C)C#N)c4)ccc3C)nc2s1,47%
14,COc1ccc(Nc2nccc(N3CCC(NC(=O)c4cccc(C#N)c4)C3)n2)cc1 (stereo not shown) [GSK1379730],0%
15,Cl.c1ccc(Oc2ccc(Nc3ccnc4cc(-c5ccc(CN6CCNCC6)o5)ccc34)cc2)nc1 [GW567142],0%
16,O=C(Nc1ccc(Oc2ccc3nc(NC(=O)C4CC4)cn3n2)c(F)c1)c1cccn(-c2ccccc2)c1=O,0%
17,Cl.Cl.NC[C@H](CC1CCCCC1)NC(=O)c1ccc(-c2ccnc3[nH]ccc23)s1 [GSK1581428],95.3%
18,COC(=O)Nc1nc2cc(Oc3ccc(NC(=O)Nc4cc(C(F)(F)F)ccc4Cl)cc3)ccc2[nH]1.Cl [GW697465],0%
19,CC(C(=O)NC1CCN(c2ccnc(Nc3ccc(F)cc3)n2)C1)c1ccc(Cl)cc1 (stereo not shown) [GSK1379713],0%

row,Compound,%Inh
1,O=C(NCC1CC1)c1ccc(-c2cc(C(=O)NC3CC3)ccc2F)cc1 [GW810445],0%
2,CCN1CCN(CCCC(=O)Nc2n[nH]c3nc(-c4ccc(O)cc4)c(Br)cc23)CC1 [SB-731579],0%
3,Cc1nnc(-c2ccc3occ(-c4ccc(S(C)=O)cc4)c3n2)o1 (stereo not shown),0%
4,CC(C)S(=O)(=O)N1CCN(Cc2ccc3c(c2)nc(NC(=O)c2ccsc2)n3C[C@H](O)c2ccccc2)CC1 [GW635815],0%
5,Cn1ccc2ncnc(Oc3ccc(NC(=O)Nc4cccc(C(F)(F)F)c4)c(Cl)c3)c21,0%
6,Cn1ccc2ncnc(Oc3ccc(NC(=O)Nc4ccnc(C(F)(F)F)c4)c(Cl)c3)c21,0%
7,Cc1cccc2c(-c3ccncc3)c(-c3ccc(F)cc3)nn12.Cl [GW461487],13%
8,Cc1ccc2c(-c3ccnc(Nc4ccc(C(F)(F)F)cc4)n3)cnn2n1 [GW819776],0%
9,Cc1n[nH]c2cc(Nc3ccnc(Nc4cccc(CN5CCOCC5)c4)n3)ccc12 [GW682569],0%
10,CCn1c(-c2nonc2N)nc2cncc(Br)c21 [SB-738004],79%
11,CN1CCN(CCCNc2nccc(-c3c(-c4ccc(F)cc4)nn4cc(C(N)=O)ccc34)n2)CC1 [GW622475],7%
12,Nc1nccc(-c2ccc3c(N)n[nH]c3c2)n1 [GSK1034945],0%
13,Cc1ccc(C(=O)Nc2ccc(Oc3ccc4nc(NC(=O)C5CC5)cn4c3)c(F)c2)c(=O)n1-c1ccccc1,0%
14,Cn1ccc2ncnc(Oc3ccc(NC(=O)Nc4cncc(C(F)(F)F)c4)c(Cl)c3)c21,0%
15,NC(=O)Nc1sc(-c2ccc(F)cc2)cc1C(N)=O [GW789449],0%
16,Cn1ccc2ncnc(Oc3ccc(NC(=O)Nc4cc(C(C)(C)C)on4)c(Cl)c3)c21,25%
17,COC(=O)c1cccc(NC(=O)NC2CCN(c3ccnc(Nc4cc(OC)c(OC)c(OC)c4)n3)C2)c1 (stereo not shown) [GSK1379767],17%
18,O=C(Nc1ccccc1)c1cccc(Oc2ccc3nccn3n2)c1,91.6%
